The record followed here is article PMC12136788.

Where a chain is given by its changes, count along the chain named. In all, about 24,000 sequences were measured (“enrichment r”: median about 0.99, highest 2% from about 3.7 on). What follows is part of a selection rich in the highest values, with near analogues and random picks from the rest.

First the molecules themselves.
B1: 22200820_22267049_921_CDS_ENSMUSG00000039197_ENSMUST00000045376|mouse|control|control (ssRNA)
RNA: GGGAGUUCUACAGUCCGACGAUCUUGAGACAGAAAGCCUCCAACAAAUGCAUCUCCAGCUCCAUUGGUGUCAAUGAUCUCUUCCUGGUUUUGAUCCAAGACAGGAAAAGCAGUGACAUCAUUCUCUGCAGCCACUAUGGUGUCCAACAGAGGAUUGAGCAUCA
B2: chr17:56552419:56552420:-_ENSMUSG00000013236_ENSMUST00000086828|mus_mus|mus_mus_mus_hu_False|8_68 (ssRNA)
RNA: GGGAGUUCUACAGUCCGACGAUCAAAAAAUACACUAUUUAAAAAAAAUGAAAUGUCACGGGAUACAAAAAAAUAUAGAGUUUUAAAAGAAAGCUGGAUUCUGGUCCCAGCCCAGUGUCCCCAGGCUGAGUGCGGAAGAGGAGCCAACAGAGGAUUGAGCAUCA
B3: chr17:56552419:56552420:-_ENSMUSG00000013236_ENSMUST00000086828|mus_mus|mus_mus_mus_hu_False|68_78 (ssRNA)
RNA: GGGAGUUCUACAGUCCGACGAUCAAAAAAUACACUAUUUAAAAAAAAUGAAAUGUCAGAAAAAGAAAAAAAAUAUAGAGUUUUAAAAGAAAGCUGGAUUCUGGUCCCAGCCCAGUGUCCCCAGGCUGCAGAGCGGGGAGGAGCCAACAGAGGAUUGAGCAUCA
B4: chr17:56552419:56552420:-_ENSMUSG00000013236_ENSMUST00000086828|mus_mus|mus_mus_mus_hu_False|68_98 (ssRNA)
RNA: B3 RNA with U38A, U39A, G58C, A59G, A60G, A61G, A63U, G64A, A65C
B5: chr17:56552419:56552420:-_ENSMUSG00000013236_ENSMUST00000086828|mus_mus|mus_mus_mus_hu_False|38_68 (ssRNA)
RNA: GGGAGUUCUACAGUCCGACGAUCAAAAAAUACACUAUUUAAAAAAAAUGAAAUGUCACGGGAUACAAAAAAAUAUAGAGUUUUAAAAGAAAGCUGGAAAAAAAAUGCAGCCCAGUGUCCCCAGGCUGCAGAGCGGGGAGGAGCCAACAGAGGAUUGAGCAUCA
B6: 33328512_33328632_5828_CDS_ENSG00000198646_ENST00000359003|human|control|control (ssRNA)
RNA: GGGAGUUCUACAGUCCGACGAUCAUCUGCACCAUAUUGUUCUUCCCCUUUCUCAAGAGAGCCUGUAACUUUCUUACAUGCCUUGGUCAACAAAAUUUGGCCAAUUUUGUCCACUUUUCCUUUGCCCUUACUAGACGAGACUGGCAACAGAGGAUUGAGCAUCA
B7: chr12:95365269:95365270:-_ENSG00000184752_ENST00000327772|hu_hu|motif|central (ssRNA)
RNA: GGGAGUUCUACAGUCCGACGAUCUCAUUGUCUUUACUUGUAAGGUGUUGAAGGUGGGAUCCACUCCUGAAUCUUCUUUCGGGUGGUAGAAUAAGGUACAUAUUGUUCUGGGGUGCCAGUCACGUUGAAUUUAUGGUUCGUCCACAACAGAGGAUUGAGCAUCA
B8: chrX:106345308:106345309:+_ENSMUSG00000031246_ENSMUST00000033598|mus_mus|motif|central (ssRNA)
RNA: GGGAGUUCUACAGUCCGACGAUCUUCUCUCAUCCACUUCCGAUUCUCUUCAUUAGCUGCAAUAUCUUUUUCUUCAAAUCCGGUUUUGUUGGCUUCUAAGAAACAAAGCACAUCUUGCUGUUUCUUCUUAAUCGCCGUAGAGCCCAACAGAGGAUUGAGCAUCA
B9: 25284998_25285535_556_3pUTR_ENSMUSG00000054793_ENSMUST00000068023|mouse|control|control (ssRNA)
RNA: GGGAGUUCUACAGUCCGACGAUCCACGCUCCACACCUUGCCGUUCUCCUGGCCGCUGCUCACUCCUUUCAACUCCUUGCGAUCCCGAUACCAGCGCAGGACCGCUGCGGGGCGCGACCGCGGAACCAGGCAGCUGAGUUCCACCAACAGAGGAUUGAGCAUCA
B10: 122215373_122233679_156_5pUTR_ENSG00000114030_ENST00000344337|human|control|control (ssRNA)
RNA: GGGAGUUCUACAGUCCGACGAUCACUUUUCAGGCGAAAGUUCUCUUUUCCUGGGGUGGUCAUGAUUUCAGGCUCAAGGCAACCGAUCCCGGUGCCACCGCUGAAGUUAGCCCCUCGCUCGCCCGCCCGCCGUGCCACUCCCGCCAACAGAGGAUUGAGCAUCA
B11: 36851294_36856410_1128_CDS_ENSMUSG00000022837_ENSMUST00000023535|mouse|control|control (ssRNA)
RNA: GGGAGUUCUACAGUCCGACGAUCAUUUAGCUCCAACAUCAUCUUUGUUCGUUUAGAUCUGAAACUCCUCUGCAAGGCAAUCACAGCAGACGGAAGCUUCUUUAAUCUCUUUCUGGUCUGGAAACCUUUCCAAUAGGCUUGAAUCAACAGAGGAUUGAGCAUCA
B12: chr18:52893488:52893489:-_ENSG00000196628_ENST00000354452|hu_hu|hu_hu_hu_mus_True|48_48 (ssRNA)
RNA: GGGAGUUCUACAGUCCGACGAUCUAUUUAGACCAUUUCCGCGGAGUUAUGGCAUUUACUCAGUGCUGAUAGGUGGAAAAACUACUUGAACAGGGAUUUUUUUUUUCCUUAAUACAUGCCAAGAUUGUGUGGCUGUCAAAACAGCAACAGAGGAUUGAGCAUCA
B13: chr4:142145789:142145790:+_ENSG00000109445_ENST00000262990|hu_hu|FALSE|FALSE (ssRNA)
RNA: GGGAGUUCUACAGUCCGACGAUCACACUGUGCACAAAUUGGUAACUUCUGUACAGAAUUACAAAAGUAGCAAAAUGCUCUAUUCUUCUGCCGCCUCUGACACUUGUCACAUUCCAUUGAGGCAUUACAUGGAUGUUUAGCUAACAACAGAGGAUUGAGCAUCA
B14: chr11:101919151:101919152:-_ENSMUSG00000017314_ENSMUST00000017458|mus_mus|motif|central (ssRNA)
RNA: GGGAGUUCUACAGUCCGACGAUCAAAUGAGAUUCCUAAUAUAAUAAAUAUAUUUCUAGCAUUUGUAAUAAAUAUUCUGUCGGUUCUCCCUCCCUCCCCUUCUCUAGGAUAUGGGCACACAGUGGUUCAGGGACAAGCUUGGGCCAACAGAGGAUUGAGCAUCA
B15: chr17:56552419:56552420:-_ENSMUSG00000013236_ENSMUST00000086828|mus_mus|mus_mus_mus_hu_False|68_88 (ssRNA)
RNA: GGGAGUUCUACAGUCCGACGAUCAAAAAAUACACUAUUUAAAAAAAAAAGAAAAAAACGGGAUACAAAAAAAUAUAGAGUUUUAAAAGAAAGCUGGAUUCUGGUCCCAGCCCAGUGUCCCCAGGCUGCAGAGCGGGGAGGAGCCAACAGAGGAUUGAGCAUCA
B16: chr17:56552419:56552420:-_ENSMUSG00000013236_ENSMUST00000086828|mus_mus|mus_mus_mus_hu_False|1_58 (ssRNA)
RNA: GGGAGUUCUACAGUCCGACGAUCAAAAAAUACACUAUUUAAAAAAAAUGAAAUGUCACGGGAUACAGUUACACUGACACUAUUAAAAGAAAGCUGGAUUCUGGUCCCAGCCCAGUGUCCCCAGGCUGCAGAGCGGGGCAGAGGCAACAGAGGAUUGAGCAUCA
B17: chr17:56552419:56552420:-_ENSMUSG00000013236_ENSMUST00000086828|mus_mus|mus_mus_mus_hu_False|1_68 (ssRNA)
RNA: B15 RNA with A48U, A49G, G50A, A53U, A54G, A55U, A56C, A138C, G139A, C143G
B18: chr17:56552419:56552420:-_ENSMUSG00000013236_ENSMUST00000086828|mus_mus|mus_mus_mus_hu_False|48_68 (ssRNA)
RNA: GGGAGUUCUACAGUCCGACGAUCAAAAAAUACACUAUUUAAAAAAAAUGAAAUGUCACGGGAUACAAAAAAAUAUAGAGUUUUAAAAAAAAAUAAGAUUCUGGUCCCAGCCCAGUGUCCCCAGGCUGCAGAGCGGGGAGGAGCCAACAGAGGAUUGAGCAUCA
B19: chr17:56552419:56552420:-_ENSMUSG00000013236_ENSMUST00000086828|mus_mus|mus_mus_mus_hu_False|28_68 (ssRNA)
RNA: B18 RNA with A88G, A92G, U93C, A94U, A95G, C107U, A108U, C112A, G114A, U115A
B20: chr7:7679991:7679992:-_ENSG00000106399_ENST00000396682|hu_hu|hu_hu_hu_mus_False|68_68 (ssRNA)
RNA: GGGAGUUCUACAGUCCGACGAUCUGGGAUGAAUCUUUUCCAGCUUCCCCACGAAGCACACGGGCCGGUCGAUGAAUUGUGGUAACAUGCUGGCGUUGACGCGCGCUUUGGGGAGCUGCAUUAUGUCCUCCAUGAUUCUGCCGCCAACAGAGGAUUGAGCAUCA
B21: 76906679_76906799_897_3pUTR_ENSMUSG00000022010_ENSMUST00000022587|mouse|control|control (ssRNA)
RNA: GGGAGUUCUACAGUCCGACGAUCUGGGGAGGGUUGAAAAGGCACAGAGCUCCUCGGGGUCAAUUAAACCAUUCCUCAGACAUCUGCCACGUUGCACAGGGCACAUCCCUGCUCACUCUCUGAUUAACCUUUAAUUCACUCAACCAACAGAGGAUUGAGCAUCA
B22: 129354385_129360783_1558_CDS_ENSG00000056277_ENST00000370978|human|control|control (ssRNA)
RNA: GGGAGUUCUACAGUCCGACGAUCAUGUUCAGCUUUCUCCUUGCUGGUCAAAAAUUGUAGUCUGCAUUUUGGGCAACGAUGAACUCCUUUUUUCUGAUGCUUCAUGUAAUGAUUCAUGUAGGGGGUUGCCAUUUUACUAACUUUCAACAGAGGAUUGAGCAUCA

The assay addresses T1, UNK ZnF1-3 (human, UniProt Q9C0B0 31-174).
T1 sequence: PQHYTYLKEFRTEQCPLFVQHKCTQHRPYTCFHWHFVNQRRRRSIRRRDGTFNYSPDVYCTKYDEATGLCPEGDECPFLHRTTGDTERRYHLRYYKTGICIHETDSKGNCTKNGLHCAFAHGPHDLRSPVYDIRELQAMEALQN
Nature of the assay: nsRBNS (natural sequence RNA bind-n-seq); RBNS binding buffer (assumed for nsRBNS): 25 mM Tris pH 7.5, 150 mM KCl, 3 mM MgCl2, 0.01% Triton X-100, 500 ug/ml BSA, 20 U/ml SUPERase-In, 4 C; UNK is unkempt and MSI1 is Musashi-1; names of the RNAs are library labels; protein concentration not given here; high values mean tight binding.
As for B1, the binding signal came to 0.736 enrichment R. The value for B2 was 6.22 enrichment R. The value for B3 was 10.9 enrichment R; that for B4 was 9.31 enrichment R. Consider B5, for which the binding signal came out at 10.8 enrichment R. The value for B6 was 0.505 enrichment R.

Regarding B7, the binding signal was 0.831 enrichment R. For the molecule B8, the binding signal was 0.538 enrichment R. The value for B9 was 0.858 enrichment R; that for B10 was 0.57 enrichment R; that for B11 was 0.644 enrichment R.

B12 gave a binding signal of 0.93 enrichment R.

The molecule B13 gave a binding signal of 1.04 enrichment R.

Molecule B14 yielded a binding signal of 3.58 enrichment R.

As to B15, the binding signal is 16.7 enrichment R. For B16, the binding signal came to 3.44 enrichment R.

The molecule B17 showed a binding signal of 9.75 enrichment R.

For B18, the binding signal was 8.41 enrichment R. Consider B19, for which the binding signal is 9.22 enrichment R. The value for B20 was 0.493 enrichment R. The value for B21 was 1.14 enrichment R; that for B22 was 0.531 enrichment R.
